Here are results for 13 compounds from PubChem BioAssay (NCI).

Molecules are shown by their SMILES. Compounds without any hit were thinned out: in the full panel of roughly 83,000, 20% have a hit.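 Note: values are percent growth. 100 is the growth of untreated cells, values between 100 and 0 indicate rising inhibition; between -100 and 0 indicates cell death.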 The source made the active and inactive calls. How the source made its calls: active means growth percent below 10; inactive means the rest.

What all share (assay): NCI-60 one-dose screen, 48 h (100 = growth as untreated, 0 = no growth, -100 = all killed)
Settings in all cases: 10 µM

Test [1] concerns HCT-15 colon.
For test [2], the system named is HT29 colon.
Test [3] relates to U251 CNS.
In test [4] the test system is PC-3 prostate.
Test [5] relates to SK-MEL-5 melanoma.
Test [6] has as its system UACC-62 melanoma.
Test [7] concerns LOX IMVI melanoma.
For test [8], the system named is SK-MEL-28 melanoma.
Test [9] deals with SK-MEL-2 melanoma.
Test [10] concerns EKVX NSCLC.
Test [11] deals with SN12C renal.
In test [12] the test system is UO-31 renal.
The test system of test [13] is TK-10 renal.
The subject of test [14] is ACHN renal.
In test [15] the test system is CAKI-1 renal.
The test system of test [16] is CCRF-CEM leukemia.
Test [17] concerns MOLT-4 leukemia.
Test [18] has as its system SNB-19 CNS.
In test [19] the test system is A498 renal.

Regarding `Nc1nc(SCC#CCCl)c2[nH]cnc2n1`, the growth was 45.1% (inactive) in [1]; 53.9% (inactive) in test [2]; 43.8% (inactive) in test [3]; 62.6% (inactive) in test [4]; 29.5% (inactive) in test [5]; 44% (inactive) in [6]. The growth in [7] is 27.8% (inactive); in test [8], 72.8% (inactive); in [9], 57.2% (inactive); in test [10] it was 54.4% (inactive); in [11], 44.8% (inactive); in [12] it was -6.63% (active). Further, the growth in test [13] was 37% (inactive); in test [14], 44% (inactive); in test [15], 9.59% (active); in test [16], 23.3% (inactive); in test [17], 35.8% (inactive).

Regarding `CCNC1(NC#N)CCCCC1`, the growth is 98.8% (inactive) in test [1]; 123% (inactive) in test [2]; 110% (inactive) in [18]; 98.9% (inactive) in test [3]; 95% (inactive) in test [4]; 96.8% (inactive) in [5]. Further, the growth is 105% (inactive) in test [6]; 104% (inactive) in test [7]; 103% (inactive) in test [8]; 157% (inactive) in test [9]; 100% (inactive) in test [11]; 90.9% (inactive) in test [12]. In addition, the growth in [13] was 141% (inactive); in test [14], 111% (inactive); in test [15], 96.3% (inactive); in [19] it was 98.3% (inactive); in test [16], 102% (inactive); in [17] it was 108% (inactive).

With `C=CCOc1ccc2c(c1)CC=C1[C@@H]2CC[C@]2(C)C(=O)/C(=N/O)C[C@@H]12`, the growth is 15% (inactive) in [1]; 26.8% (inactive) in [2]; 104% (inactive) in [18]; 89.5% (inactive) in test [3]; 87% (inactive) in [4]; 84.7% (inactive) in [5]. For the same compound, the growth in test [6] is 108% (inactive); in [7], 66.9% (inactive); in test [8], 105% (inactive); in test [9], 106% (inactive); in [11] it was 88.3% (inactive); in [12], 86% (inactive). The growth in test [13] is 72.3% (inactive); in test [14], 55.4% (inactive); in test [15], 50.4% (inactive); in test [19], 96.6% (inactive); in test [16], 30.9% (inactive); in test [17] it was 46% (inactive).

Consider `NC(N)=NS(=O)(=O)c1ccc(Nc2ccc3nnc(-c4ccncc4)n3n2)cc1`, for which the growth is 100% (inactive) in test [1]; 104% (inactive) in [2]; 94.3% (inactive) in [18]; 104% (inactive) in test [3]; 107% (inactive) in test [4]; 98.3% (inactive) in [5]. The growth was 97.1% (inactive) in test [6]; 97.2% (inactive) in test [7]; 107% (inactive) in test [8]; 131% (inactive) in [9]; 94.6% (inactive) in [11]; 78.6% (inactive) in test [12]. In addition, the growth was 112% (inactive) in test [13]; 101% (inactive) in [14]; 106% (inactive) in [15]; 95.5% (inactive) in test [19]; 109% (inactive) in test [16]; 101% (inactive) in [17].

For the compound `CCC(OC(=O)CC(C)C)c1ccccc1` (stereo unspecified), the growth in test [1] is 101% (inactive); in test [2] it was 93.6% (inactive); in test [18], 105% (inactive); in test [3] it was 86.9% (inactive); in [4], 94.8% (inactive); in test [5], 100% (inactive). Besides, the growth is 102% (inactive) in test [6]; 96.1% (inactive) in test [7]; 106% (inactive) in test [8]; 100% (inactive) in [9]; 99.4% (inactive) in test [10]; 95.1% (inactive) in test [12]. The growth in [13] was 91.1% (inactive); in test [14], 104% (inactive); in [15], 97.9% (inactive); in test [16] it was 104% (inactive); in [17], 98.1% (inactive).

Regarding `Cc1cc(/C=C2\SC(=Nc3ccccc3)N(C3CCCC3)C2=O)c(C)n1-c1ccc(Cl)cc1`, the growth in test [1] was -28.2% (active); in [2], -65.8% (active); in test [18] it was -65.8% (active); in test [3], -91.1% (active); in [4], -63.4% (active); in [5], -97.9% (active). For the same compound, the growth was -56.3% (active) in [6]; -72.7% (active) in test [7]; -69.8% (active) in [8]; -77.3% (active) in test [9]; -51.4% (active) in test [11]; -91.9% (active) in test [12]. In addition, the growth in [13] is -90.9% (active); in test [14], -76.3% (active); in test [15] it was -59.9% (active); in test [19], -88.3% (active); in [16] it was -9.97% (active); in test [17] it was -18% (active).

Take `COc1ccc(-c2nnc(SC/C(=N\O)c3ccccc3)o2)cc1`: the growth in test [1] is 97.5% (inactive); in test [2], 95% (inactive); in test [18], 99.7% (inactive); in [3], 103% (inactive); in [4], 86.8% (inactive); in test [5], 97.1% (inactive). For the same compound, the growth in [6] is 81% (inactive); in test [7] it was 95.1% (inactive); in test [8], 94.3% (inactive); in [9], 102% (inactive); in test [10], 95.8% (inactive); in [12], 97.1% (inactive). Besides, the growth was 107% (inactive) in test [13]; 101% (inactive) in test [14]; 95.1% (inactive) in [15]; 80.8% (inactive) in [19]; 88.9% (inactive) in test [16]; 80.4% (inactive) in test [17].

In the case of `COc1ccc(-c2nnc(SCC(=O)c3ccccc3)o2)cc1`, the growth in [1] is 96.3% (inactive); in test [2], 90.8% (inactive); in test [18], 96.9% (inactive); in test [3], 98.1% (inactive); in test [4], 97.1% (inactive); in test [5] it was 92.8% (inactive). Further, the growth is 88.3% (inactive) in [6]; 92.8% (inactive) in test [7]; 106% (inactive) in test [8]; 95.6% (inactive) in test [9]; 97.9% (inactive) in test [10]; 99.4% (inactive) in test [12]. The growth in [13] was 89.1% (inactive); in test [14], 97.5% (inactive); in [15], 94.7% (inactive); in test [19], 85.1% (inactive); in [16], 59.5% (inactive); in [17] it was 95.2% (inactive).

For `CCCCCCCCCCCCCCCCn1cc[n+](C)c1`, the growth in [1] is 9.85% (active); in test [2] it was -100% (active); in [18], -75.9% (active); in test [3], -70% (active); in [4], -69.7% (active); in test [5], -95.2% (active). In addition, the growth was -94.6% (active) in test [6]; -50.4% (active) in test [7]; -86.2% (active) in test [8]; -64.5% (active) in [9]; -94.6% (active) in test [11]; -85.9% (active) in test [12]. Also, the growth is -80.4% (active) in [13]; -0.6% (active) in test [14]; -83.5% (active) in test [15]; -65.3% (active) in test [19]; 33.6% (inactive) in test [16]; 17.2% (inactive) in [17].

`COc1ccc(CSc2nc3cc(OC)c(OC)cc3c(=O)n2-c2ccc(OC)cc2OC)cc1`: the growth in [1] is 80.6% (inactive); in [2] it was 88% (inactive); in test [18], 79.6% (inactive); in [3], 85.9% (inactive); in [4] it was 55.6% (inactive); in test [5] it was 80.5% (inactive). Further, the growth was 80.2% (inactive) in test [6]; 83.4% (inactive) in test [7]; 102% (inactive) in test [8]; 91.5% (inactive) in [9]; 90.1% (inactive) in test [11]; 55.4% (inactive) in test [12]. The growth is 108% (inactive) in test [13]; 94% (inactive) in [14]; 68.7% (inactive) in [15]; 58.6% (inactive) in test [19]; 92.7% (inactive) in test [16]; 79.4% (inactive) in [17].

On to `COc1cccc2c1O/C(=C\c1ncc([N+](=O)[O-])n1C)C2=O`, for which the growth is 5.88% (active) in test [1]; -20.7% (active) in test [2]; -2.3% (active) in test [18]; -11.7% (active) in test [3]; -21.2% (active) in test [4]; -92.4% (active) in test [5]. Further, the growth in test [6] was -77.7% (active); in [7], -58.8% (active); in test [8] it was -25.4% (active); in test [9] it was -51.5% (active); in [11], -54.2% (active); in [12] it was -34.7% (active). For the same compound, the growth in test [13] is -33.7% (active); in test [14], 7.42% (active); in test [15], -26.5% (active); in test [19] it was -33.4% (active); in test [16], 8.19% (active); in [17], -1.08% (active).

For the compound `C[C@H](NC(=O)[C@@H]1CSSC[C@@H](NC(=O)Cc2nc3ccccc3cc2O)C(=O)NCC(=O)N1C)c1ccccc1`, the growth in [1] is 102% (inactive); in test [2], 100% (inactive); in [18] it was 95.2% (inactive); in [3], 95.7% (inactive); in test [4] it was 81.2% (inactive); in [5], 82.5% (inactive). For the same compound, the growth is 77.9% (inactive) in test [6]; 31.3% (inactive) in [7]; 67.4% (inactive) in test [8]; 82.3% (inactive) in test [9]; 99.5% (inactive) in test [10]; 92% (inactive) in test [12]. The growth was 109% (inactive) in test [13]; 96.8% (inactive) in test [14]; 99.7% (inactive) in [15]; 120% (inactive) in [19]; 20.1% (inactive) in test [16]; -17.2% (active) in test [17].

For `CCN(CC)CCOC(=O)c1ccc(N=Nc2ccc(O)c(OC)c2)cc1`, the growth in [1] is 103% (inactive); in test [2] it was 90.7% (inactive); in [18] it was 104% (inactive); in test [3] it was 87.1% (inactive); in [4], 95.4% (inactive); in [5], 92% (inactive). Besides, the growth in test [6] was 99.8% (inactive); in test [7] it was 92.2% (inactive); in test [8] it was 107% (inactive); in test [9] it was 87.8% (inactive); in [10], 99.2% (inactive); in test [12], 87.8% (inactive). For the same compound, the growth in [13] was 87.2% (inactive); in [14], 105% (inactive); in [15] it was 97.4% (inactive); in [16], 99.5% (inactive); in test [17], 93.8% (inactive).
